Bioassay records deposited in PubChem BioAssay by several laboratories.
A3A deaminase: APOBEC3A ssDNA deaminase inhibitors, primary screen, selectivity assay for APOBEC3G inhibitor project, biochemical, FAM/TAMRA oligo cleavage fluorescence; DNA dC->dU-editing enzyme APOBEC-3A (Homo sapiens), P31941; recombinant A3A, FAM/TAMRA ssDNA deamination fluorescence; inhibition, % at 20 µM; 330,000 compounds, 0.41% hits; AID 493011, 2011;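 active = at least 40% inhibition at 20 µM here, with at most 30% in a related deaminase screen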;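 also: plate controls were A3A with DMSO for no effect and wells lacking A3A enzyme for full effect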
Target sequence (P31941 whole entry, looked up): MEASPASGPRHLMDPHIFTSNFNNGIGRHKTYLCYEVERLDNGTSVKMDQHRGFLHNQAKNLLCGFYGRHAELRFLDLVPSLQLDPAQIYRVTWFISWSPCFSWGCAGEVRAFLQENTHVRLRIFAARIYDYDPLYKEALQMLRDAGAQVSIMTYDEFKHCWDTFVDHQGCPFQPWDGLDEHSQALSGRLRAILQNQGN
HDAC3 inh: HDAC3 deacetylase inhibitors, primary screen, biochemical, fluorescence, cell-free homogeneous | Histone deacetylase 3 (Homo sapiens), O15379 | recombinant HDAC3, fluorogenic peptide/trypsin coupled | inhibition, % at 8.3 µM | 320,000 compounds, 0.15% hits; in the data active = inhibition above about 26%, passing the limit was not always enough
A3G deaminase: APOBEC3G DNA deaminase inhibitors, primary screen, biochemical, fluorescence, single-stranded DNA substrate, uHTS; 330,000 compounds, 0.28% hits; DNA dC->dU-editing enzyme APOBEC-3G (Homo sapiens), Q9HC16; inhibition, % at 20 µM; recombinant A3G, ssDNA deamination FAM/TAMRA fluorescence; AID 493012, 2011;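 active = inhibition of at least 40% at 20 µM, with no more than 30% in the related APOBEC3A deaminase screen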;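 also: plate controls were DMSO wells with A3G for no effect and wells lacking A3G enzyme for full effect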
Target sequence (Q9HC16 whole entry, looked up): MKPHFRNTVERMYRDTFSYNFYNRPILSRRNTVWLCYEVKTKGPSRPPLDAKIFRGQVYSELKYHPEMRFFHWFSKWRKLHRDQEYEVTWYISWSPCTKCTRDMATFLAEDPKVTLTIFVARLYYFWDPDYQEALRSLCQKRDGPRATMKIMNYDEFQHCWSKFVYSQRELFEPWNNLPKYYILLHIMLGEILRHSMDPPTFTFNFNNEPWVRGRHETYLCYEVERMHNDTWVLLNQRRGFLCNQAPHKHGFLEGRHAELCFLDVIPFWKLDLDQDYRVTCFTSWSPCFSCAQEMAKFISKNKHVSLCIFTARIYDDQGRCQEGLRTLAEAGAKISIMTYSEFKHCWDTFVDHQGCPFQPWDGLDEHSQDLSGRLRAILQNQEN
LANA-H2A inh: blockers of LANA interaction with H2A/H2B – biochemical, FP readout, HTS, primary screen | Protein LANA1 (Human herpesvirus 8 type P (isolate GK18)), Q9QR71 | cell-free LANA-H2A/H2B peptide, fluorescence polarization | inhibition, % (no concentration beside the values) | 320,000 compounds, 0.6% hits | AID 2629, 2010; in the data active = inhibition mostly above about 10%, no sharp cut-off; inactive = mostly below about 6.7%
An asterisk follows results filed as active; / = no result given; + = active, no number; ! = not confirmed by another sample. Only some compounds are listed: those with a hit (about 1.4% of all), similar ones and a draw of the others.

SMILES	A3A deaminase	HDAC3 inh	A3G deaminase	LANA-H2A inh
CC(C)c1nc(SCC(=O)N2CCCCCC2)c2c(=O)n(C)c(=O)n(C)c2n1	-2	0	-5	53*
O=C(c1ccc(Cl)c(S(=O)(=O)NCc2ccccc2)c1)N1CCN(c2ccccn2)CC1	0	-6	-5	-3
C[C@@]12CCC=C[C@H]1[C@H](c1ccc(F)c(/C=C/c3ccccc3)c1)N(Cc1ccccc1)C2=O	-1	31*	-9	-4
COc1cccc(CNC(=O)C2CCCN(c3nc4ccccc4o3)C2)c1 (stereo not given)	3	-3	1	14*
COc1ccc(NC(=O)CN(C)C(=O)c2ccccc2SCC(=O)N2CCCC2)cc1	5	4	8	19*
COc1ccc(/C=C2\CCCc3c2nc2ccccc2c3C(=O)O)cc1OC	-7	-7	-13	91*
O=C(c1cc(Br)ccc1Cl)N1CCCC1	4	0	2	11*
Cn1ccnc1Sc1ccc(C(N)=O)cc1[N+](=O)[O-]	-5	10	-6	86*
Nc1ccc2nc3c(=O)n(C4CCCCC4)c(=O)[nH]c3nc2c1	-43	/	-28	72*
CC(NC1CCCCC1)C(=O)NN=C(c1ccccc1)c1ccccc1 (stereo not given)	-2	0	-1	130*
Cc1ccccc1C(=O)N1CCN(S(=O)(=O)c2cccs2)CC1	-2	0	-6	5
O=C(c1ccc(Cl)cc1)c1ccc(Oc2cc(NN3CCCCC3)c([N+](=O)[O-])cc2[N+](=O)[O-])cc1	-2	-4	-9	-2
Cc1ccc(OCCNC(=O)CCc2nc3sc4c(c3c(=O)[nH]2)CCCC4)cc1	0	-4	-9	35*
CC(=O)[C@@]1(O)CC[C@H]2[C@@H]3C[C@H](C)C4=CC(=O)C=C[C@]4(C)[C@@]3(F)[C@@H](O)C[C@@]21C	0	-6	-1	18*!
COc1ccc(OC)c(N=C2C(=O)Nc3ccccc32)c1	1	-5	-2	4
COc1ccc(C(=O)n2nc(-c3ccco3)nc2N)cc1	2	84*	2	9
Cc1ccc(-c2cc(N)nc(-c3ccccc3)c2)cc1	-3	-1	-1	31*
C[C@@H]1CN([C@@H](C)CO)C(=O)c2cccc(NC(=O)Nc3ccccc3)c2O[C@H]1CN(C)C(=O)Nc1cccc2ccccc12	5	0	2	7
COc1ccc(OC)c(-c2nn(-c3ccccc3)cc2C(=O)NCC(c2ccco2)N2CCCC2)c1 (stereo not given)	-5	6	-9	-2
N#Cc1ccc(NCC(=O)Nc2ccc(S(=O)(=O)N3CCCCC3)cc2)cc1	-1	6	-8	-3
CCN(CC(=O)NCc1cccs1)C(=O)COc1ccc(C(C)=O)cc1	-2	6	-3	+
Cc1c(NC(=O)COC(=O)c2ccc(Cl)nc2)c(=O)n(-c2ccccc2)n1C	3	0	6	13
COc1cc2c(cc1OC)C(c1ccccc1C)CC(=O)N2 (stereo not given)	0	-8	0	-2
CCCc1cc(=O)[nH]c(SCC(=O)N2CCc3ccccc3C2)n1	-4	-3	-10	+
CCOC(=O)c1csc(NC(=O)CN2CCCCC2)n1	-5	-2	-10	-2
SMILES	A3A deaminase	HDAC3 inh	A3G deaminase	LANA-H2A inh
CN(C(=S)NC(=O)c1ccccc1)C1CCCCC1	0	-7	-6	4
COC(=O)COc1ccccc1/C=C1/NC(=O)NC1=O	-2	0	-4	5
Cc1ccc(C(=O)OCC(=O)c2c[nH]c3ccccc23)cc1NC(=O)c1ccco1	1	7	-4	+
Cc1ccccc1Nc1nnc(SCc2cc([N+](=O)[O-])cc3c2OCOC3)s1	1	3	0	24*
CCCN(CC(=O)Nc1ccccc1OC)C(=O)c1cc(-c2cccs2)nn1-c1ccccc1	11	/	0	/
CCC(=O)Nc1ccc(C(=O)COC(=O)Cc2ccsc2)cc1	4	-4	5	18*
Cc1ccc(N2C(=O)CS(=O)C(c3ccccc3)C2=O)cc1C (stereo not given)	-2	20	16	0
COc1ccc(CC(=O)Nc2ccc(OC)c(NC(=O)c3ccco3)c2)cc1	0	3	-1	31*
O=C(OCCNC(=O)c1cc2ccccc2oc1=O)c1cccnc1	0	-2	-2	50*
O=[N+]([O-])c1cccc(/C=N/Nc2nccnc2Cl)c1	-7	2	-9	54*
C=CCNC(=S)Nc1ccc(Br)cc1F	-8	-3	-5	13*
O=S(=O)(c1ccc2[nH]c3c(c2c1)CCCC3)N1CCCCC1	-1	0	-2	18*
Cc1ccc2c(=O)n3c(nc2c1)C(Cc1ccccc1)NC(=O)c1cc(Cl)ccc1-3 (stereo not given)	-5	-13	-10	2
Cc1nn(C)c(Cl)c1CN1CCC(CO)(CCOc2ccccc2)CC1	2	3	-2	1
CCCC[C@@H]1C=C(C(=O)O)[C@H](c2ccc(Cl)c(Cl)c2)N1S(=O)(=O)c1ccc(C)cc1	-3	10	-8	1
CCN(CC)CCN1C(=O)C(O)=C(C(=O)c2ccc(C)o2)C1c1ccccn1 (stereo not given)	0	-1	3	16*
Cc1cc(C)n(CCc2nc(-c3cc4ccccc4o3)cs2)n1	-3	2	-2	4
CN(C)C(CNC(=O)c1ccc(C2SCCS2)cc1)c1ccccc1 (stereo not given)	0	54*	-6	-9
CSCCC(NS(=O)(=O)c1ccc(Cl)c(Cl)c1)C(=O)O (stereo not given)	-3	4	-7	17*
CCOc1ccc(/C=N/OCC(=O)Nc2cc(C)on2)cc1	2	2	-4	21*
COC(=O)CSC1=NS(=O)(=O)c2ccccc21	3	54*	-46	-3
COc1ccc(C(=O)N(C)C2(C)CCS(=O)(=O)C2)cc1OC (stereo not given)	-1	3	-4	-4
CC(C)(CO)[C@@H](O)C(=O)NCCC(=O)O	4	-8	1	3
Nc1nc(-c2ccco2)nn1C(=O)c1cccnc1	0	18	-1	4
CNc1ccc(C(=O)OCC(=O)NC(=O)NC2CCCC2)cc1[N+](=O)[O-]	-4	-2	-7	-2
O=C(NCC(c1ccco1)N1CCCC1)c1cc2cc(Cl)ccc2o1 (stereo not given)	0	-1	1	0
FC(F)(F)c1ccc2c(c1)n(Cc1ccccc1)c1[n+]2CCCCC1	45	-2	65	2
C=CCSc1nnc(NC(=O)Cn2cnc3c2c(=O)n(C)c(=O)n3C)s1	0	-1	0	78*
C[C@H](NC(=O)c1nc[nH]c1C(=O)N[C@@H](Cc1ccccc1)C(=O)OCc1ccccc1)C(=O)OC(C)(C)C	-3	31*	-12	-4
